Shown are actives, neighbours in structure and some others; about 6.2% of the full set was active somewhere.
MARV entry inh = qHTS for inhibitors of binding or entry into cells for Marburg Virus; 300,000 compounds, 1.8% hits; Marburg virus pseudotyped entry inhibition, cell reporter; Potency, µM (titrated, usually from 37.8 µM), actives largely listed as inhibitors; calls by dose curve; tested in HEK293 cells
FMDV antiviral = High Throughput Screening for Foot and Mouth Disease Virus Antivirals. 410,000 compounds, 1.2% hits. AID 1159524, 2015. FMDV antiviral cell-based qHTS. Potency, µM (doses to about 57.9 µM), usual class: inhibitors; calls by dose curve; tested in HEK293T cells; note: read-out not given here; nearly all actives have a fitted effect of over 45% in size
LASV entry inh = qHTS for Inhibitors of binding or entry into cells for Lassa Virus; Lassa virus pseudotype entry inhibition, cell reporter; Potency, µM (top dose mostly 37.9 µM), hits mostly inhibitors; 300,000 compounds, 1.2% hits; calls by dose curve; tested in HEK293 cells; note: nearly all actives have a fitted effect of over 50% in size
HCMV antiviral = qHTS Assay for inhibitors of the human cytomegalovirus (HCMV); HFF cells, HCMV-luciferase reporter, 72 h; stronger effect = lower value; activity change, negative = inhibition, % at 57.5 µM; 410,000 compounds, 4.5% hits; in the data active = activity change below about -60%; inconclusive = no clear call, values can overlap the other calls; inactive = above about -39%
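Screen run at 2 compound doses on HFFs infected with reporter HCMV, MOI 1 PFU/cell. Luciferase activity from cell lysates at 72 h post infection gave inhibition relative to buffer-only and Salinomycin wells.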
Each line names hits and unclear results; the compound was inactive in the other large screens; ! = not confirmed by another sample.

CN1CCC[C@@H]1CCNC(=O)c1c(-c2ccc3c(c2)OCO3)noc1-c1ccsc1	HCMV antiviral -75 (no result: MARV entry inh, LASV entry inh)
CC(=O)c1cccc(NC2c3ccccc3C(=O)N2Cc2ccco2)c1 (stereo unspecified)	FMDV antiviral inconclusive (no result: MARV entry inh, LASV entry inh)
O=C(O)c1cnc(-c2ccccc2)nc1Sc1ccccc1Cl	none
C[C@@]12C(=O)Nc3cc(F)c(F)cc3C(=O)N1[C@H]1c3ccccc3OC[C@@H]1[C@@H]2c1ccccc1	none (no result: MARV entry inh, LASV entry inh)
CCNC(=O)C(=O)NCCc1ccc(Cl)cc1	none
CC(C)c1ccc(OCC(=O)N(Cc2ccco2)C2CCS(=O)(=O)C2)cc1 (stereo unspecified)	none (no result: MARV entry inh, LASV entry inh)
O=C(Nc1cc(S(=O)(=O)N2CCCCC2)ccc1N1CCCCC1)C1CC1	HCMV antiviral -61.0 (no result: MARV entry inh, LASV entry inh)
CC(=O)c1c(C(C)=O)c(C)n(Cc2ccc(Cl)cc2)c1C	MARV entry inh inconclusive, FMDV antiviral inconclusive, HCMV antiviral -71
Cc1ccc(COC(=O)c2cc(S(=O)(=O)N3CCCCC3)ccc2N2CCOCC2)cc1	MARV entry inh inconclusive, FMDV antiviral inconclusive, LASV entry inh 7.1µM
COc1ccccc1N1CCN(C(=O)c2cc3c(C)nc4ccccc4c3o2)CC1	MARV entry inh inconclusive, FMDV antiviral inconclusive, LASV entry inh 11µM, HCMV antiviral -61
COc1ccc(-c2nc(CN3CCC(C(=O)NCCCN4CCN(c5ccccc5F)CC4)CC3)c(C)o2)cc1OC	MARV entry inh 4.47µM, LASV entry inh inconclusive, HCMV antiviral -104.0
COc1ccc(CNc2nc(-c3ccco3)nn2S(=O)(=O)c2ccc(Cl)cc2)cc1OC	none
O=C(NCN1C(=O)C2C3C=CC(C3)C2C1=O)Nc1ccccn1 (stereo unspecified)	none
O=C(NCCC1=CCCCC1)N[C@@H](Cc1ccccc1)C(=O)O	none
Cc1[nH]n(-c2ccccc2)c(=S)c1C=NCCCN=Cc1c(C)[nH]n(-c2ccccc2)c1=S	MARV entry inh inconclusive
O=[N+]([O-])c1cc2no[n+]([O-])c2cc1N1CCCCC1	FMDV antiviral 32µM, HCMV antiviral -63
CSc1ccc(C2NN=C(c3ccccc3)S2)cc1 (stereo unspecified)	MARV entry inh 2.8µM, FMDV antiviral inconclusive, LASV entry inh 6.3µM
O=c1oc2ccccc2c(N2CCCCC2)c1[N+](=O)[O-]	FMDV antiviral inconclusive
COc1ccc(-c2ccc(C#N)c(SCC(=O)Nc3sc4c(c3C#N)CCC4)n2)cc1OC	MARV entry inh inconclusive, LASV entry inh 15µM, HCMV antiviral -88
CC(=O)Nc1nc2cc3c(cc2s1)OCCO3	none (no result: MARV entry inh, LASV entry inh)
CC(=O)c1ccc(NS(=O)(=O)Cc2ccc(Cl)cc2)cc1	none
COc1ccc(CNC(=O)C2CCCN(S(=O)(=O)N(C)c3ccc(F)cc3)C2)cc1OC (stereo unspecified)	FMDV antiviral 13µM, HCMV antiviral inconclusive (no result: MARV entry inh)
O=C(Nc1nnc(-c2ccccc2Cl)o1)c1ccc(S(=O)(=O)N2CCCCCC2)cc1	MARV entry inh inconclusive, LASV entry inh inconclusive (no result: HCMV antiviral)
Cc1ccc(C)c(NC(=S)NCCSc2ccc(Cl)cc2)c1	none
N#CC1=C(N)Oc2c(ccc3cccnc23)C1c1cccnc1 (stereo unspecified)	MARV entry inh inconclusive, LASV entry inh inconclusive, HCMV antiviral -99
CCOc1ccc(-c2cc3nc(C4CCN(C(=O)OC(C)(C)C)CC4)c(C(=O)Nc4ccc(C)c(F)c4)cn3n2)cc1	MARV entry inh inconclusive, HCMV antiviral -93
Cc1cc(S(=O)(=O)NC(=O)[C@H]2O[C@@H](n3cnc4c(N)ncnc43)[C@H](O)[C@@H]2O)ccc1Br	none (no result: MARV entry inh, LASV entry inh)
CCC(C)NC(=O)CC(c1ccccc1)c1cc(C)ccc1O (stereo unspecified)	LASV entry inh inconclusive
Cc1csc(=Nc2c(C)n(C)n(-c3ccccc3)c2=O)n1Cc1ccccc1	none
CCN(CC(=O)Nc1ccc(NC(C)=O)cc1)C(=O)Cc1ccc(Cl)c(Cl)c1	FMDV antiviral inconclusive, HCMV antiviral -64.3 (no result: LASV entry inh)
Oc1ccc(C[C@H]2CNC(=S)N2CC2CCCN2C[C@H](Cc2ccc(O)cc2)N2C[C@H](Cc3ccc(O)cc3)N(CC3CCCCC3)C2=S)cc1 (stereo partly specified)	FMDV antiviral inconclusive, HCMV antiviral -92.6 (no result: MARV entry inh, LASV entry inh)
Cc1ccc(C(=O)Nc2ncc(Cc3ccccc3)s2)o1	MARV entry inh 5.2µM, LASV entry inh inconclusive
COc1ccc(OCC(=O)OCC(=O)N2C(C)CCCC2C)cc1 (stereo unspecified)	none (no result: MARV entry inh, LASV entry inh)
COCCCNC(=O)c1c(NC(=O)c2nc(S(C)(=O)=O)ncc2Cl)sc2c1CCCC2	none
CN=c1scc(C)n1/N=C/c1ccc2c(c1)OCO2	MARV entry inh inconclusive, LASV entry inh 3.55µM
CCOC(=O)[C@]12Cc3c(cc(OC)c(OC)c3OC)[C@H]1N(Cc1ccccc1)C(=O)c1ccccc12	none (no result: MARV entry inh, LASV entry inh)
CC(=O)c1ccc(NC(=O)Nc2ccccc2)cc1	MARV entry inh inconclusive, LASV entry inh 8.2µM (no result: FMDV antiviral)
CCCCN(CCCC)C(=O)c1cn(CC)c2cc(N3CCN(C)CC3)c(F)cc2c1=O	MARV entry inh inconclusive, HCMV antiviral -66
CCCCc1ccc(C(=O)Nc2ccc3nc(N(CC)CC)cc(C)c3c2)cc1	MARV entry inh inconclusive, FMDV antiviral inconclusive, HCMV antiviral -60.8
O=C(O)CCCCCN1C(=O)/C(=C/c2cn(-c3ccccc3)nc2-c2cccs2)SC1=S	none
COC(=O)c1cccnc1N1CCN(c2ccccc2F)CC1	none
Cc1ccc(N(CC(O)Cn2c3ccccc3c3ccccc32)S(C)(=O)=O)c(C)c1 (stereo unspecified)	MARV entry inh 16µM, FMDV antiviral inconclusive, HCMV antiviral -101
COc1cc(C2C(C#N)=C(N)Oc3cc(N(C)C)ccc32)cc2c1OCO2 (stereo unspecified)	MARV entry inh inconclusive, LASV entry inh 0.52µM, HCMV antiviral -78
COc1ccc(-c2cc3ccccc3oc2=O)cc1NC(=O)c1ccc([N+](=O)[O-])o1	HCMV antiviral -65.6
COC(=O)/C=C/c1ccc2c(c1)S(=O)(=O)N(Cc1ccc(OC)cc1)[C@H]2CC(=O)OC	none (no result: MARV entry inh, LASV entry inh)
CCCN1CCC(N2CCCC(C(=O)O)C2)CC1 (stereo unspecified)	HCMV antiviral -60
CC(=O)Nc1ccc(Nc2nc(C)c([N+](=O)[O-])c(N(C)c3ccccc3)n2)cc1	FMDV antiviral 31.6µM, LASV entry inh inconclusive, HCMV antiviral inconclusive
Cn1c(=O)c2c(nc(Cl)n2Cc2ccc(Cl)c(Cl)c2)n(C)c1=O	FMDV antiviral inconclusive
Cc1cc(C)n2nc(C(=O)N/N=C/C=C/c3ccccc3)nc2n1	none (no result: MARV entry inh, LASV entry inh)
COc1cc(CNCCc2ccccc2)ccc1OCC(=O)NC(C)(C)C	MARV entry inh 11.2µM
Cc1csc(=O)n1CCC(=O)OCC(=O)NCc1ccc(Cl)cc1Cl	none
COc1ccc(-c2nnc(NC(=O)c3ccc([N+](=O)[O-])o3)o2)c(OC)c1	HCMV antiviral -94
CCOC(=O)CNC(=O)C(Cc1ccccc1)NC(=O)OCc1ccccc1 (stereo unspecified)	none (no result: MARV entry inh, LASV entry inh)

Bioassay records deposited in PubChem BioAssay by National Center for Advancing Translational Sciences (NCATS).
